Calpain2 inh: calpain II (pig) inhibition. purified calpain II, fluorogenic peptide substrate, 30 min. inhibition, % at 16 µM. 220,000 tested, 0.37% active. AID 1236;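 active = inhibition above about 50%, limit read from the data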
ROMK mod: modulators of human ROMK potassium channel; 130,000 tested, 2% active; Tet-inducible ROMK, thallium flux fluorescence; actives lie on both sides; B-score at 10 µM;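 active = signal ratio slope over the read window, or its plate-corrected B-score, at least 3 SD from the plate mean, either direction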;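 also: B-score of the F/F0 ratio slope over 7 to 12 s after thallium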
Target sequence (P48048 whole entry, looked up): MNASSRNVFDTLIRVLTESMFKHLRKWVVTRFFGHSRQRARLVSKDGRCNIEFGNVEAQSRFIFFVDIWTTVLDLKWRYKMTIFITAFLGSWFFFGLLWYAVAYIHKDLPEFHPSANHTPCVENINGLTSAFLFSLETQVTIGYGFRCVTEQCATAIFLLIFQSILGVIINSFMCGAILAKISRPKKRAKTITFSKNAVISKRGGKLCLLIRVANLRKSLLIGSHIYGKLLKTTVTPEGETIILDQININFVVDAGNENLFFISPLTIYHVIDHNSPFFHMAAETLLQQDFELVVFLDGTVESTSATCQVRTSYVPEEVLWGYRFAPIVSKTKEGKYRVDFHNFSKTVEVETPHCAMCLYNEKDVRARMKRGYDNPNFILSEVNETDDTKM
Cl transport mod: modulators of human KCC2 chloride dependent transport; B-score of Tl+ flux slope (higher = more flux/activation; lower = inhibition) at 10 µM; AID 1456; KCC2 cells, thallium flux FluoZin-2 fluorescence; 190,000 tested, 2.2% active; Q9H2X9;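 active = thallium flux slope and its plate-corrected score both differing from the plate sample mean at a set confidence after two filtering rounds, in either direction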;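 also: slope of fluorescence scaled to starting intensity during 10 to 20 s after thallium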
L major viab: Leishmania major promastigote growth inhibition; inhibition, % at 10 µM; 200,000 tested, 9% active; Leishmania major promastigotes, resazurin fluorescence viability; in the data active = inhibition above about 50%;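 also: promastigotes grown with compound for 44 hours at 28 °C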
WT yeast gro inh: growth inhibition of WT yeast, mitochondrial fusion screen; mitochondrial fusion phenotypic screen, WT strain; inhibition, % at 10 µM; 190,000 tested, 2.1% active; AID 1362; in the data active = inhibition above about 58%; tested in S. cerevisiae
* hit, by the source's call; i = inactive; . = not tested or not shown. Sampled rows, rich in hits. Any-hit rate of the full collection: about 12%.

SMILES | Calpain2 inh | ROMK mod | Cl transport mod | L major viab | WT yeast gro inh
CN(C)CCOc1ccc(C(C)(C)c2ccccc2)cc1 | -4 | -2 | -0.17 | 72* | -4
CCN(Cc1ccccc1)C(=O)C1CCN(CC2CC=CCC2)CC1 (stereo not drawn) | 16 | -2 | -0.17 | 98* | 9
CCOc1cccc(OCCCCn2ccnc2)c1 | -16 | . | 0.25 | 87* | 4
O=C(NNC1=Nc2cccc3cccc1c23)c1ccccc1Br | 25 | . | 0.99 | 53* | 11
Cc1cccc(N2CCN(C(=S)Nc3ccc4nc(N5CCN(C)CC5)cc(C)c4c3)CC2C)c1 (stereo not drawn) | -27 | -0.08 | 0.78 | 98* | 6
CCCOc1ccc(C(=O)NCC(C)(C)N2CCOCC2)cc1 | 28 | 0.82 | 0.45 | -7 | -18
Cc1ccc(-c2nn3c(C)nnc3c3ccccc23)cc1S(=O)(=O)NCCO | 3 | 0.13 | 0.13 | -5 | 19
COc1ccc(-c2cn[nH]c2-c2ccc(OCc3ccc([N+](=O)[O-])cc3)cc2O)cc1 | 3 | . | -0.016 | 43 | 68*
Cc1ccc(S(=O)(=O)NC2c3cccc4cccc(c34)C2Sc2n[nH]c(N)n2)cc1 (stereo not drawn) | -3 | . | 0.29 | -1 | 15
CN1Cc2cccc3c2C(Cc2ccccc2S3)C1 (stereo not drawn) | 8 | . | 0.26 | 57* | 1
CC(=O)c1cccc(NC(=O)COC(=O)C2=COCCO2)c1 | -16 | 0.092 | 0.47 | -11 | -1
CN1CCN(CC(O)COC(c2ccccc2)c2ccccc2)CC1 (stereo not drawn) | 5 | 0.13 | -0.002 | -1 | -10
Cc1cccc(C(=O)N[C@H](C(=O)Nc2nc(C)cs2)C(C)C)c1 | 19 | -0.036 | 0.59 | 64* | -9
Cc1cc(C)n(C(=O)c2ccc(S(=O)(=O)N3CCOCC3)cc2)n1 | 10 | 0.98 | 0.63 | -4 | 16
O=C1c2cccc3cccc(c23)C(=O)N1CCCN1CCN(c2ccc(F)cc2)CC1 | 54* | -1.7 | -0.84 | 34 | 60*
O=C(c1ccc(S(=O)(=O)N2CCCCC2)cc1)N1CCN(c2ccccc2)CC1 | 26 | . | -0.93 | 16 | 2
CC(C)CC(=O)NC1(C(F)(F)F)C(=O)N(Cc2ccccc2)C2=C1C(=O)CC(C)(C)C2 (stereo not drawn) | -2 | . | 0.057 | 26 | 9
COc1ccc(Cl)cc1NC(=S)NNC(=O)C1(C)CC1(Cl)Cl (stereo not drawn) | 15 | -1.3 | -0.45 | -8 | 6
CCN(CC)c1ccc(C2C(C(C)=O)C(=O)CC(C)(O)C2C(C)=O)cc1 (stereo not drawn) | . | 0.00052 | 0.00032 | 0 | .
COCCN(C(=S)Nc1cc(C)ccc1C)C(C)c1cccnc1 (stereo not drawn) | -6 | 0.42 | -0.88 | 95* | -5
Cc1ccc(C)c(S(=O)(=O)N2CCCOC2CNC(=O)C(=O)NCc2cccnc2)c1 (stereo not drawn) | 2 | 0.64 | 0.69 | 0 | 12
COc1cc(OC)c(OC)cc1/C=C/C(=O)c1ccc(NS(=O)(=O)c2ccc(C)cc2)cc1 | -56 | 0.3 | 0.6 | 62* | 4
O=C(Cc1ccc(Cl)cc1Cl)NCC1(N2CCOCC2)CCCCC1 | 17 | -0.58 | 0.35 | 9 | 4
CN1CCN(c2nc(-c3ccccc3)cc(C(F)(F)F)n2)CC1 | -44 | . | . | 1 | 21
COc1ccc(NC(=O)c2noc(C(C)C)c2[N+](=O)[O-])cc1 | 53* | -0.43 | 0.32 | -6 | 1
SMILES | Calpain2 inh | ROMK mod | Cl transport mod | L major viab | WT yeast gro inh
O=C1/C(=C\c2cccs2)SC(=S)N1C1CCS(=O)(=O)C1 (stereo not drawn) | -12 | 0.073 | -0.54 | 77* | 23
COc1ccc(C(=O)CSc2nnc(CNC(=O)c3ccc(OC)cc3)n2C)cc1 | 18 | . | . | -2 | -4
Cc1ccc(NC(=O)CC2S/C(=N/N=C/c3c[nH]c4ccccc34)NC2=O)cc1 (stereo not drawn) | -2 | 0.0051 | -0.05 | 5 | -3
COc1ccccc1C(=O)N(CCC1CCCN1C)c1nc2ccccc2s1 (stereo not drawn) | -8 | -0.96 | -0.05 | 100* | 4
Cc1ccc(NC(=O)N/C=C/c2ccc(Cl)cc2)cc1 | 10 | -1 | -0.018 | 8 | -9
O=C(c1ccccc1)N1CCN(CC(O)COC2CCCCC2)CC1 (stereo not drawn) | -11 | . | -0.17 | -3 | 0
Cc1cc(C(=O)N/N=C/c2cc(Br)ccc2OC(=O)c2ccccc2Cl)n[nH]1 | -31 | -0.23 | -0.11 | 98* | -3
COc1ccc(CN(CCC(c2ccccc2)c2ccc(OC(C)C)cc2)C(=O)CCl)cc1OC (stereo not drawn) | 14 | 0.15 | -0.064 | 100* | 34
CCOC(=O)C1=C(CN2CCC(C)CC2)NC(=O)NC1c1ccc(Cl)cc1 (stereo not drawn) | 29 | -0.74 | . | 28 | 3
CCOC(=O)C1=C(O)/C(=C/c2ccccn2)SC1=Nc1ccc(Cl)cc1 | -17 | -1.3 | 0.16 | 65* | 21
C=CCc1ccc(OCC(O)CN2CCC(Cc3ccccc3)CC2)c(OC)c1 (stereo not drawn) | -7 | -2.9 | -0.098 | 100* | 44
Cc1ccc(C(=O)NCC(=O)OC(C)C(=O)Nc2ccc(N(C)C)cc2)s1 (stereo not drawn) | -9 | . | 0.27 | 3 | -7
Cn1c(=O)c(=O)n(C)c2cc(S(=O)(=O)Nc3ccc(OC(F)(F)F)cc3)ccc21 | -53 | 0.1 | . | 99* | 4
CC1(C)Cc2ccccc2-c2nnc(-c3ccccc3)n21 | 7 | . | -1.3 | 5 | 15
COC(=O)c1cc(NC(=O)c2ccc(F)cc2)cc(C(=O)OC)c1 | 11 | 0.15 | -0.2 | -4 | -5
Cc1nn(-c2nnc(NCc3ccccc3)nn2)c(C)c1Br | 24 | . | 0.4 | 84* | 20
COc1cc(C)ccc1S(=O)(=O)N1CCCCCC1 | 32 | 0.69 | -0.86 | 2 | 13
CCN1CCN(Cc2c(O)ccc3c(=O)c(-c4ccccc4OC)coc23)CC1 | i | -0.13 | . | 34 | 7
N=c1n(Cc2ccccc2)c2ccccc2n1CC(O)COc1ccccc1 (stereo not drawn) | 29 | . | 0.078 | 100* | 32
O=C(Nc1ccc(Cl)cc1)OCCn1nnnc1C(c1ccccc1Cl)N1CCOCC1 (stereo not drawn) | -11 | . | 0.076 | 90* | -27
Cc1cccc(NC(=O)CSc2nnc(-c3ccco3)n2CC2CCCO2)n1 (stereo not drawn) | 20 | -0.44 | -0.35 | -6 | -3
O=C(Nc1ccc(F)cc1)c1ccccc1Oc1ccc(C(F)(F)F)cc1[N+](=O)[O-] | 5 | 0.78 | 0.26 | 97* | 66*
COc1ccc(C(=NNc2ccccc2C(=O)O)c2ccc(OC)cc2)cc1 | -7 | 0.67 | -0.61 | -7 | 82*
CC1CCCN(C/C=C/c2ccccc2[N+](=O)[O-])C1 (stereo not drawn) | 12 | -0.00081 | . | 88* | -4
Oc1ccccc1C1=Nc2ncnn2C(c2ccc(F)cc2)C1 (stereo not drawn) | -3 | . | . | . | -4
CCCn1c(SCC(=O)Nc2ccccc2Cl)n[nH]c1=O | -14 | . | -0.66 | . | .
COc1ccc(CNC(=O)CN(Cc2ccc(Cl)cc2)S(=O)(=O)c2ccccc2)cc1 | 25 | -0.0043 | -0.59 | 12 | 0
CSC1=C(C#N)C(c2sccc2C)CC(=O)N1 (stereo not drawn) | -17 | 0.21 | 0.071 | -3 | -8

Compound activity as filed in PubChem.
